Test results taken from PubChem BioAssay (NCI).
Compounds without any hit were thinned out: in the full panel of roughly 83,000, 20% have a hit.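 A percent growth of 40 corresponds to 60% growth inhibition; 0 means no net growth; -100 means all cells died. Active threshold: below 10.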 A number with no mark means an inactive call. Active and inactive are the calls of the source.

system: HL-60(TB) leukemia; test: NCI-60 one-dose screen, 48 h (100 = growth as untreated, 0 = no growth, -100 = all killed); details: 10 µM unless noted

Structure (SMILES) | growth
COc1ccc(C(=S)N2CCN(c3ccc(Cl)cc3)CC2)cc1 | 89.7%
O=C(NCc1cccnc1)/C(=C\c1ccc(Br)cc1)S(=O)(=O)c1ccccc1 | 17.4%
N/N=C(/Cc1ccccc1)NNC(N)=S | 97.8%
S=C(c1ccccc1)N1CCN(c2cccc(Cl)c2)CC1 | 90.5%
CCn1cc(C(=O)N/N=C/c2cccc(F)c2)c(=O)c2cc(F)c(N3CCNC(C)C3)c(F)c21 (stereo not given) | 65.5%
Nc1nc2cc(O)ccc2n2cc3c(F)cccc3c12 | 21.7%
O=[N+]([O-])c1ccc(N/N=C/C2CCCCCC2)c([N+](=O)[O-])c1 | 97.1%
c1ccc2c(c1)Nc1cc3ccccc3cc1N2 | 7.75% (active)
COc1ccc(-c2nc(/C=C3\SC(=NCc4ccccc4)NC3=O)c3ccccn23)cc1 | -7.59% (active)
CCOC(=O)C1CCNC(=O)C1=O (stereo not given) | 86%
CSCCCNC(=O)c1ccc2c(c1)/C(=C/c1[nH]c(C)cc1C)C(=O)N2 | 46.1%
CCCNc1nc2ccccc2c2c1S(=O)(=O)c1ccc(Cl)cc1C2=O | -14.1% (active)
CCOC(=O)C1CCc2c(ccc3ccccc23)N1CCC#N (stereo not given) | 110%
O=C1Nc2c(ccc(Cl)c2Cl)/C1=C\c1cc(C(F)(F)F)cc(C(F)(F)F)c1 | -29.3% (active)
CC(C)CC1C(=O)N2CCC[C@H]2C2(O)O[C@](NC(=O)C3C=C4c5cccc6[nH]c(Br)c(c56)C[C@H]4N(C)C3)(C(C)C)C(=O)N12 (stereo not given in full) | 1.92% (active)
